Results reported in PubChem BioAssay AID1345082 (National Center for Advancing Translational Sciences (NCATS), 2018).
Among all 94,000 compounds or so, about 4,000 (4.3%) were called active. Not shown: some 29% with an inconclusive outcome. Calls come from the whole dose curve; as a rule, active = well fitted inhibition curve with a large enough effect; inconclusive = small, poorly fitted or top-dose-only effect; inactive = no such curve, though single readings can be large or run the other way. The entries come from a sample that favours actives as a whole. Where a call stands in place of a potency, no number is given.

Assay: Cytotoxic Profiling in NIH 3T3 Cell Line of Diverse Libraries Using Quantitative High-Throughput Screening; note: nearly all actives have a fitted effect of over 55% in size
Settings: NIH 3T3 viability, CellTiter-Glo ATP luminescence, 48-72 h; series mostly up to 96.7 µM
Procedure, shortened: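 Mouse fibroblast NIH 3T3 cells, 400 per well, received compound via pintool and were incubated for 48 or 72 hr prior to CellTiter-Glo ATP luminescence measurement.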
Potency is the fitted concentration of half-maximal effect.

SMILES | Potency
Cc1cccc(CC(=O)N2C[C@@H](CO)[C@H](c3ccccn3)C2)c1 | inactive
Clc1ccc(-c2nnc3n2CCN(Cc2cccc4ccccc24)C3)cc1 | inactive
CC[C@H]1CN(S(C)(=O)=O)CC[C@H]1CC(=O)NCc1ccco1 | inactive
Cc1noc(C)c1CC(=O)NCC12CCC=C1N(Cc1ccccc1)C(=O)CC2 (centres undefined) | inactive
COc1ccc2nc3n(c2c1)[C@@H](CNC1CCCCC1)COC3 | 39.8 µM (active)
COc1ccc(CNC(=O)[C@H]2O[C@H](CCN3CCN(C)CC3)CC[C@@H]2O)cc1 | inactive
Cc1ncc(C(=O)N2C[C@@H](C(=O)O)[C@H](c3ccc4c(c3)OCO4)C2)c(C)n1 | inactive
Cc1noc(-c2cccc(OC3CN(C(=O)CN4C(=O)CCC4=O)C3)c2)n1 | inactive
CCOc1ccc2c(n1)CCN(C(=O)Nc1ccc(OC)cc1C)C2 | inactive
O=C(c1ccc2cc[nH]c2c1)N1CCN(Cc2cnc[nH]2)CC(O)C1 (centres undefined) | inactive
COc1ccccc1CNC(=O)CN1CC[C@](C)(O)[C@@H](O)C1 | inactive
Cc1cnc(CCNC(=O)c2ccco2)n1C1CCC1 | inactive
CS(=O)(=O)c1ccc(CN2CCOC(c3cccnc3)C2)cc1 (centres undefined) | inactive
O=C1CCN(Cc2ccncc2)CCCC(C(=O)Nc2cccc(F)c2)CCN1 (centres undefined) | inactive
N#Cc1cccc(NC(=O)O[C@@H]2CO[C@H]3[C@@H]2OC[C@@H]3Nc2nccc(-c3ccccc3)n2)c1 | 35.5 µM (active)
O=C(Cn1nc2c(cc1=O)CCCC2)NCc1cccc(F)c1 | inactive
COc1ccc(C(=O)N2CCC(CCn3c(C)cnc3C3CC3)CC2)cc1 | inactive
O=C(c1cn[nH]c1)N1CC2(CN(Cc3cccc(Cl)c3)CC2COc2ccccc2)C1 (centres undefined) | 79.4 µM (active)
Cc1cc(C(=O)N2CCC(N3C(=O)C(O)C34CCCCC4)CC2)nn1C (centres undefined) | inactive
CC1=C[C@@H](CN2CCC(O)CC2)[C@H](C(C)C)C[C@H]1Cc1nnc(-c2ccccc2F)o1 | 112 µM (active)
CC1=C[C@@H](CNCC(C)C)[C@H](C(C)C)C[C@H]1Cc1nc2c(C)cccc2[nH]1 | 39.8 µM (active)
O=C1CC2(CCN(C(=O)C3CCN(C(=O)c4ccccc4Cl)CC3)CC2)Oc2ccccc2N1 | inactive
CN(CCc1ccccn1)[C@H]1[C@@H]2OC[C@@H](O2)[C@@H](NC(=O)Nc2ccc(F)cc2)[C@@H]1O | inactive
Cc1cnc(CC2CCN(S(=O)(=O)c3ccc(C#N)cc3)C2)n1Cc1ccccc1 (centres undefined) | inactive

SMILES | Potency
COc1cc(SC)ccc1C(=O)N[C@@H]1C=C(C(=O)N[C@@H](Cc2cccs2)C(N)=O)C[C@@H](O)[C@@H]1O | inactive
O=C(c1cnccn1)N1CCC[C@H](n2c(=O)n(CC3CC3)c3cccnc32)C1 | inactive
O=C(NCc1cccnc1)C1CCCN(c2cnn(Cc3ccccc3)c(=O)c2)C1 (centres undefined) | inactive
Cc1ncnc(N2CCC(Oc3ccc4ccccc4c3)(C(=O)O)CC2)c1C | inactive
COCCN1CCCN(C(=O)c2ccccc2Cl)c2ccccc21 | inactive
COCC(=O)N[C@H]1CO[C@H]2[C@@H]1OC[C@@H]2Nc1nccc(C(C)(C)C)n1 | inactive
Cc1cccc(Cn2c(-c3ccc(F)cc3)nc(C)c(CCO)c2=O)c1 | inactive
CC(C)(C)c1coc([C@@H]2COCCN2C2CCC2)n1 | inactive
CC(C)Cc1ccc(CN2CCC3(CC2)Cc2ccccc2CNC3=O)cc1 | 25.1 µM (active)
Cc1noc2c(N3CCC(c4ccccc4)CC3)cc(-c3cccnc3)nc12 | inactive
COc1cccc(-c2cc(C(=O)Nc3cccc(Cl)c3)c3cnn(C)c3n2)c1 | inactive
O=C([C@@H]1C[C@H](Oc2ccccc2)CN1S(=O)(=O)c1cccnc1)N1CCCC1 | inactive
Cc1cnc(CCNS(=O)(=O)Cc2ccccc2F)n1Cc1ccccc1 | inactive
Cc1ccc(C)c(S(=O)(=O)c2nnn3c2nc(NCc2ccc(F)cc2)c2ccccc23)c1 | 28.2 µM (active)
Cc1ccc(-n2nc3n(c2=O)CCN(C(=O)Cc2ccccn2)C3)cc1 | inactive
Cc1ccc2c(n1)N(C)[C@H](CO)CCN(Cc1ccccc1C)C2 | inactive
O=C(Cc1ccc(F)cc1)NC1CCN(c2nc3ncccc3o2)C1 (centres undefined) | inactive
CCCc1nnc(C[C@@H]2C[C@@H](C(C)C)[C@H](CN3CCC[C@H]3CO)C=C2C)o1 | 50.1 µM (active)
O=C(COc1ccc(NC(=O)C2CC2)cn1)NCc1ccc(F)cc1F | inactive
Cc1cc(C)n(CCCN(C)C(=O)C2C3C(=O)N(CCC(C)C)C[C@@]34C=C[C@@H]2O4)n1 (some centres undefined) | inactive
CCCN1CCN(C(=O)C2CCCN(c3cnn(Cc4ccccc4)c(=O)c3)C2)CC1 (centres undefined) | inactive
COc1ccc(C(=O)NC[C@@H]2C=C(C)[C@H](Cc3nnc(-c4cncn4C)o3)C[C@H]2C(C)C)cc1 | 25.1 µM (active)
Cc1nn(-c2ccccc2)c2c1C(C(C)C)N(C1CN(C(=O)c3ccc(Cl)nc3)C1)C2=O (centres undefined) | inactive
O=C(CC1CC1)N1C[C@H]2OC(=O)N(CCc3cccc(Cl)c3)[C@H]2C1 | inactive

SMILES | Potency
Cc1ccc2nc3n(c2c1)[C@@H](CNC(=O)c1ccc(C#N)cc1)COC3 | 89.1 µM (active)
O=C(NCc1ccncc1)C1CC(=O)N(c2n[nH]c3ccccc23)C1 (centres undefined) | inactive
CN(CC1CCOCC1)C(=O)Cc1ccsc1 | inactive
CCOc1cc(=O)n2c(c1C(=O)NCCc1ccccc1)CCCCC2 | inactive
N[C@H]1CCN2C(=O)c3cc(-c4ccc(F)cc4F)ccc3NC(=O)[C@H]12 | 112 µM (active)
O=C(NC1CCCCC1)N1CCCCCC1c1nc(-c2cccnc2)no1 (centres undefined) | inactive
CN1[C@@H](CCC(=O)N2CCOCC2)CNC(=O)[C@@H]2[C@H]1CCN2Cc1ccc(S(C)(=O)=O)cc1 | inactive
Cc1cccc(S(=O)(=O)N2CCC(n3cnnc3C(C)C)CC2)c1 | inactive
CNC(=O)N1CCc2nc(N3CCOCC3)[nH]c(=O)c2CC1 | inactive
CC(=O)NC1(C)CCN(Cc2cnc(-c3ccc4c(ccn4C)c3)s2)CC1 | inactive
Cn1c(=O)[nH]cc(CC(=O)N2CCCC(c3cccc(C(=O)O)c3)C2)c1=O (centres undefined) | inactive
COc1ccccc1-n1c(=O)c(C(=O)N2CCN([S+](=O)([O-])c3cccs3)CC2)nc2cccnc21 | inactive
Cc1cnc(-c2cccnc2)n1C1CCN(S(=O)(=O)c2cccc(F)c2)CC1 | inactive
Cc1cc(N2CCC3(CC2)CC(c2ccccc2)C(=O)N3C)ncn1 (centres undefined) | 79.4 µM (active)
CNC(=O)[C@H]1C[C@H](Oc2ccccc2)CN1C(=O)c1cc(-c2ccccc2)n[nH]1 | inactive
CC(C)NC(=O)NC[C@H]1O[C@@H]2C[C@@H](CC(=O)NCc3nccn3C)O[C@@H]2[C@@H]1O | inactive
CCc1ccc(C(=O)NC2CCN(c3cnn(CC)c(=O)c3)CC2)cc1 | inactive
CN(C)C(=O)c1cccnc1OC1CCN(C(=O)c2ccc(Br)o2)C1 (centres undefined) | inactive
CC(=O)N1CCN(c2cc(-c3noc([C@@H]4CCCN4C4CCC4)n3)ccn2)CC1 | inactive
O=C(c1ccsc1)N1CCCCCC1c1nnc(-c2ccccc2)o1 (centres undefined) | inactive
Cn1cnc(S(=O)(=O)N2CCC(c3noc(-c4ccccc4)n3)C2)c1 (centres undefined) | inactive
CC(C)(C)c1csc(NC(=O)c2ccc3c(c2)OCCN(C2CCC2)C3)n1 | 79.4 µM (active)
O=C(Nc1cccc(Cl)c1)[C@@H]1C[C@@H](c2ccc(F)cc2)N([S+](=O)([O-])c2cccnc2)C1 | 35.5 µM (active)
COc1ccc(-c2cccc(C(=O)NCc3cccc(Cl)c3)c2)nn1 | 35.5 µM (active)

SMILES | Potency
O=C1NC(=NC2CCCCC2)C2(CCN([S+](=O)([O-])c3ccccc3)C2)N1c1cccnc1 (centres undefined) | inactive
O=C(NCc1ccccc1)c1ccc2nnc(C3CC3)n2c1 | inactive
O=[S+]([O-])(c1cccs1)N1CCN(c2nccc(Nc3ccccc3F)n2)CC1 | 25.1 µM (active)
CC1(C)[C@H](Cc2cc(CN3CCCCC3)on2)C[C@@H]1NS(C)(=O)=O | inactive
O=C(NC1CC1)c1cc2n(n1)CCN(C(=O)c1ccc3n[nH]nc3c1)C2 | inactive
Cc1cccc(-c2cc(C3CCN(S(=O)(=O)c4cccc(C#N)c4)CC3)[nH]n2)c1 | 5.01 µM (active)
CN(Cc1ccccc1)Cc1cc(CC2(NCc3ccc(CO)o3)COC2)no1 | inactive
COc1ccc(CCc2nc(NC(=O)Cn3nc4c(cc3=O)CCCCC4)n[nH]2)cc1 | inactive
COc1cccc(NC(=O)Cn2c(=O)n(-c3ccc(F)cc3)c(=O)c3c2cc(C)n3C)c1 | inactive
Cc1ccc(NC(=O)NC[C@H]2O[C@@H](CC(=O)N3CCN(c4ccccc4)CC3)[C@H](O)[C@@H]2O)cc1 | inactive
COCCN1CCN(C(=O)[C@@H]2Cc3cn(C)c4cccc(c34)[C@H](CC(C)C)N2)CC1 | inactive
COCc1nncn1C1CCN(C(=O)c2ccccc2F)CC1 | inactive
O=C(c1nc2sccn2c1CN1CCCC(CO)C1)N1CCCCC1 (centres undefined) | inactive
Cn1ncc2c(C(=O)NCC(F)(F)F)cc(-c3ccc(C(F)(F)F)cc3)nc21 | inactive
CC(=O)N1C[C@@H]2CCCN3CCC[C@@H]([C@H]23)[C@H]1CCCC(=O)NCc1cc(F)cc(F)c1 | inactive
CNC(=O)[C@@H]1CN(C(=O)c2cccc(OC)c2)C[C@H]1COC | inactive
Nc1nc(CCCNC(=O)C2NCCc3[nH]cnc32)cs1 (centres undefined) | inactive
CNC(=O)C1CCN(c2nccc(Nc3ccccc3F)n2)CC1 | inactive
O=C(c1cccnc1)N1CCC(Cc2nc(C3CCOCC3)no2)CC1 | inactive
CN1C[C@@H](NC(=O)c2ccccc2)C[C@H]1c1nc(-c2ccccc2)no1 | inactive
CNC(=O)c1cc(C2CC2)nc2onc(C3CCN(C(=O)Cc4ccc(OC)cc4)CC3)c12 | inactive
Cc1noc(C)c1S(=O)(=O)N1CCC2(CC1)CN(c1ccccc1)C2=O | inactive
